Source: PubChem BioAssay (NCI)
Where “and” joins values, the source holds several entries; their conditions need not be identical. Equal values may be shown once. About 83,000 compounds went through this panel and 20% of them were active in at least one assay; those are over-represented in the sample as a whole.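 Single-dose data. Exposure time 48 hours. Values below 10 considered active.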 A number with no mark means an inactive call. Calls of active or inactive are those of the source.

What follows are compounds tested on MDA-MB-468 breast (assay: NCI-60 one-dose screen, 48 h (100 = growth as untreated, 0 = no growth, -100 = all killed)). Conditions: 10 µM unless noted.

Going from `C=CCOc1cccc(/C=C2\SC(=S)N(C3CC(=O)N(c4ccc(Br)cc4)C3=O)C2=O)c1` (stereo not given) to `O=C1/C(=C\c2cccnc2)SC(=S)N1CCc1ccc(O)cc1`, the growth falls from 111% to 35.2%.

Compared with `Cc1nc2cc(NC(=O)CN3CCN(CCN4C(=O)c5cccc6cccc(c56)C4=O)CC3)ccc2s1`, `N[C@@H]1CCC[C@H]1NCCCCN1C(=O)c2cccc3cccc(c23)C1=O` is higher in growth: 38.2% for the first, 53.9% for the second.

Compared with `O=[N+]([O-])c1cccc(/C=N/NC(=S)NC23CC4CC(CC(C4)C2)C3)c1`, `O=C(Nc1ccc(OS(=O)(=O)Cc2ccccc2)cc1)C12CC3CC(CC(C3)C1)C2` is lower in growth: 82.1% for the first, 66.6% for the second.

First: O=C1/C(=C/c2ccc(F)cc2)Sc2c(Br)cccc21
Second: NS(=O)(=O)c1ccc(CCNC(=O)/C=C/c2ccc(Cl)cc2)cc1
The growth of the first is lower: 84.1% for the first, 103% for the second.

Compared with `OC1CC2c3ccccc3C1c1ccccc12` (stereo not given), `OC(CCN1CCCC1)(c1ccccc1)C1CCCCC1` (stereo not given) is lower in growth: 111% for the first, 92% for the second.

First: CCCCCCC(=O)C(C)C
Second: CC(C)C(=O)Cc1cnccn1
The growth of the first is lower: 98.8% for the first, 119% for the second.

Compared with `COc1ccc(/C=N/NC(=O)CSc2nc(-c3cnccn3)cc(-c3cccs3)c2C#N)cc1`, `COc1ccc(-c2nc(C#N)c(NCC(c3ccc(Cl)cc3)N3CCCCC3)o2)cc1` (stereo not given) is higher in growth: 83.1% for the first, 93.3% for the second.

Compared with `CCN1CCN(C(=O)[C@]23CC[C@@H](C)[C@H](C)[C@H]2C2=CC[C@@H]4[C@@]5(C)C/C(=C/c6cccc(OC)c6OC)C(=O)C(C)(C)[C@@H]5CC[C@@]4(C)[C@]2(C)CC3)CC1`, `COc1cc(/C=C/C(=O)N2CCN(C(=O)c3cc(OC)c(OC)c(OC)c3)CC2)ccc1OCCCN1C(=O)c2cccc3cccc(c23)C1=O` is higher in growth: 16.4% for the first, 102% for the second.

Compared with `CN1CCN(Cc2ccc(NC(=O)c3cncc(C#Cc4cncc5ncccc45)c3)cc2C(F)(F)F)CC1`, `CN1CCN(c2ccc3nc(/N=C/c4ccc5sc(-c6ccc([N+](=O)[O-])cc6)nc5c4)sc3c2)CC1` is higher in growth: 43.5% for the first, 109% for the second.

Compared with `O=C1c2cccc3cccc(c23)C(=O)N1CCCCCCCCCCN1C(=O)c2cccc3cccc(c23)C1=O`, `COc1ccc(Cn2c(Br)c3c(c2-c2cc(OC)c(OC)c(OC)c2)CCc2sc(NC(=O)c4ccc(OC)cc4)nc2-3)cc1` is lower in growth: 112% for the first, 98.8% for the second.

First: Cn1c2ccccc2c2nnc(NCCCCO)nc21
Second: Cc1nc2cc(Nc3nc(N4CCOCC4)nc(N4CCN(C)CC4)n3)ccc2n1Cc1ccccc1
The growth of the first is lower: 95.8% for the first, 111% for the second.

Compared with `CNC(=O)c1cc(N2CCc3cc(NC(=O)Nc4ccc(Cl)c(Cl)c4)ccc32)ccn1`, `O=C1c2cc(Cl)ccc2-c2c(O)cc(Cl)cc21` is lower in growth: 84.5% for the first, 48.6% for the second.

Going from `CC(C)(C)OC(=O)N1CCN(CCn2cc(C(F)(F)F)c3c(Cl)ncnc32)CC1` to `CCOc1cc2c(cc1OCC)C(c1cc(OC)c(O)cc1Cl)NCC2` (stereo not given), the growth rises from 19.4% to 61.4%.

Going from `Nc1cc(Cl)cc2cccnc12` to `O=C1CC2(O)CSc3nc(=O)cc(n32)N1` (stereo not given), the growth rises from 92.7% to 109%.

In the case of `COc1ccc(-c2oc3cc(O)c(OC)c(O)c3c(=O)c2OC)cc1O`, the growth is reported as -26.6% (active).
`CO[C@H]1C[C@@H]2CC[C@@H](C)[C@@](O)(O2)C(=O)C(=O)N2CCCC[C@H]2C(=O)O[C@H]([C@H](C)C[C@@H]2CC[C@@H](OC(=O)C(C)(CO)CO)[C@H](OC)C2)CC(=O)[C@H](C)/C=C(\C)[C@@H](O)[C@@H](OC)C(=O)[C@H](C)C[C@H](C)\C=C/C=C/C=C/1C` was tested, and the growth was 0.224% (active).
With `Cc1ccc(C2CC(c3cccc(Nc4ccncc4)c3)=NN2c2ccccc2)cc1` (stereo not given) the growth was -78.5% (active).
`CC(=O)/C(=C\c1c(-c2ccccc2)[nH]c2ccccc12)S(=O)(=O)c1ccccc1` was tested, and the growth was 6.12% (active).
With `Cc1cc(N(CCNc2ccnc3cc(Cl)ccc23)Cc2ccc3c(c2)OCO3)nc(N2CCCC2)n1` the growth was -39.4% (active).
With `COc1ccc(-c2nn(-c3cccc(Cl)c3)cc2-c2c(C#N)c(=O)n3[nH]c(-c4ccc(C)cc4)nc3c2C#N)cc1` the growth was -1.87% (active).
With `COc1ccc(Cn2cnc3cc(C(=O)Nc4cccc5ccccc45)ccc32)c(OC)c1` the growth was -31.6% [30 µM] (active).
For `Cc1ccc(/C=C/c2c(C(=O)/C=C/c3ccc(Cl)cc3)c(C)nc3ccccc23)cc1`, the growth was -23.3% (active).
In the case of `O=C(/C=C1\C(=O)N(Cc2ccc([N+](=O)[O-])cc2)c2ccccc21)c1ccc(OCCN2CCCCC2)cc1`, the growth is reported as -63.1% (active).
In the case of `COc1cc2c(c(O)c1Cl)C(=O)c1c(O)cc(C[C@H](C)O)cc1[C@H]2[C@H]1c2cc(C[C@H](C)O)cc(O)c2C(=O)c2c1cc(OC)c(Cl)c2O`, the growth is reported as -14.6% (active).
For `Cc1ccc(NC(=S)NNC(=S)Nc2ccc(C)cc2)cc1`, the growth was 99.3% and 34%.
`C#CCOc1ccc2ncnc(NCc3cccc(NC(=O)CCl)c3)c2c1` was tested, and the growth was 4.87% [8.25 µM] (active).
